Structures are written as SMILES. A number with no mark means an inactive call. Active and inactive are the calls of the source. Rule as the data show it: active = remaining activity below about 50%; inactive = the rest.

Chain of Phospholipase D1 (Homo sapiens) (Q13393 whole entry, looked up): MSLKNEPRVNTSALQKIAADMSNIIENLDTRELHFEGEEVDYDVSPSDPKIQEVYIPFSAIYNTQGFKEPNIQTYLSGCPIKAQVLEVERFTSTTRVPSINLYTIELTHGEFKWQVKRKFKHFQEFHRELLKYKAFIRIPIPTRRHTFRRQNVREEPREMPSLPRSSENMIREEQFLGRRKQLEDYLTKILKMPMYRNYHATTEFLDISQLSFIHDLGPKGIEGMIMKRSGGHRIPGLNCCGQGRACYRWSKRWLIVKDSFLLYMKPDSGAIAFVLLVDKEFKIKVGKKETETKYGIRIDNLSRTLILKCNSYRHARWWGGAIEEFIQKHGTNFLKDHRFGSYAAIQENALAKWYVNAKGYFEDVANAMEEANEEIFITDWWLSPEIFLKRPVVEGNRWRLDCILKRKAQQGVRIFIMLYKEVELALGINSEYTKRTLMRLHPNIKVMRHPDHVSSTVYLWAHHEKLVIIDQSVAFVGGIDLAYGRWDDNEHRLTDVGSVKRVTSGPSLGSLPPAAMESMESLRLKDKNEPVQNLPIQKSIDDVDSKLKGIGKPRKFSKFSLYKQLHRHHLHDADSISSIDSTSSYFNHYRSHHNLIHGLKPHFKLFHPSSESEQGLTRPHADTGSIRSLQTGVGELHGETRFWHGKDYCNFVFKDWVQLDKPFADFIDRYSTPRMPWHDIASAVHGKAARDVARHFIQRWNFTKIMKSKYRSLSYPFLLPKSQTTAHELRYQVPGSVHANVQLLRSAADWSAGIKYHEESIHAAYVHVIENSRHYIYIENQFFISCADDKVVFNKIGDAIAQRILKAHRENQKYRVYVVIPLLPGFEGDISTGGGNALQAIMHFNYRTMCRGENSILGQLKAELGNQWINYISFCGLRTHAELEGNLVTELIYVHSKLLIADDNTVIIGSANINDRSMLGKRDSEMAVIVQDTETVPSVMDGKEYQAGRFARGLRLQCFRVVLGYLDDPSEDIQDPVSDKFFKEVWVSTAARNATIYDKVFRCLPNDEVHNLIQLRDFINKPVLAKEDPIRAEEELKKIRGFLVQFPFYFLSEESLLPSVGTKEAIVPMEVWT
Chain of Phospholipase D1 (Homo sapiens) (Q13393 whole entry, looked up): as above

The experiment has as its target Phospholipase D1 (Homo sapiens) (UniProt Q13393). The experiment in a line: cellular phospholipase D1 activity inhibition – Calu-1 cells, single concentration (AID 602144).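 Also: tested at 200 nM.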 To be noted: cellular PLD1 activity, stronger effect = lower value.
As for `O=C(CCN1CCC(n2c(=O)[nH]c3ccccc32)CC1)NCc1ccc(Cl)cc1`, the remaining activity was 98.9%.
`CC1(C)[C@@H]2CC[C@@]1(CS(=O)(=O)NCCN1CCC(n3c(=O)[nH]c4ccccc43)CC1)C(=O)C2`: the remaining activity was 103%.
Next, `O=C(NCCN1CCN(c2ncccn2)CC1)c1ccc2ccccc2c1`: 118%.
Regarding `CCS(=O)(=O)NCCN1CCC(n2c(=O)[nH]c3ccccc32)CC1`, the remaining activity was 121%.
The value for `O=C1c2ccccc2C(=O)N1CCCNCc1ccccn1` was 175%; that for `O=C(NCCN1CC=C(n2c(=O)[nH]c3ccccc32)CC1)[C@H]1C[C@@H]1c1ccccc1` was 85.3%.
As to `O=c1[nH]c2ccccc2n1C1CCN(CCNS(=O)(=O)c2ccc(OC(F)(F)F)cc2)CC1`, the remaining activity was 117%.
With `O=C(C1C[C@@H]1c1ccccc1)N1CCC(n2c(=O)[nH]c3cc(Cl)ccc32)CC1` (some centres not stated), the remaining activity was 89.8%.
`Cc1ccc(C(=O)N[C@@H](C)CN2CCC(n3c(=O)[nH]c4c(F)cccc43)CC2)cc1`: the remaining activity was 40.7% (active).
On to `COc1ccc(S(=O)(=O)NCCN2CCC(n3c(=O)[nH]c4ccccc43)CC2)cc1`, for which the remaining activity was 140%.
For the compound `C[C@@H](CN1CCC2(CC1)CCN(C)C2=O)NC(=O)c1cnc2ccccc2c1`, the remaining activity was 127%.
Consider `O=C(NCCN1CCC(n2c(=O)[nH]c3ccccc32)CC1)Nc1ccccc1F`, for which the remaining activity is 102%.
With `O=C(NCCN1CCC2(CC1)CCN(c1ccccc1)C2=O)c1cnc2ccccc2c1`, the remaining activity is 109%.
Consider `O=C(NCCN1CCC2(CC1)CNc1ccccc12)C1CC1c1ccccc1` (configuration not stated), for which the remaining activity is 113%.
Consider `O=C(NCCN1CCC(n2c(=O)[nH]c3ccccc32)CC1)c1cc2ccccc2c2c1ccc1ccccc12`, for which the remaining activity is 102%.
Turning to `C[C@@H](CN1CCC(n2c(=O)[nH]c3ccc(F)cc32)CC1)NC(=O)c1ccc(F)c(F)c1`, the remaining activity is 13.7% (active).
As to `CCCS(=O)(=O)NCCN1CCC(n2c(=O)[nH]c3ccccc32)CC1`, the remaining activity is 120%.
Regarding `Cc1ccc(C(=O)NCCN2CCN(c3ccncc3)CC2)cc1`, the remaining activity is 148%.
Next, `O=C(NCCN1CCC(n2c(=O)[nH]c3ccc(F)cc32)CC1)c1ccc(C(F)(F)F)cc1`: 19.1% (active); `O=C(NCCN1CCC(C(=O)NCC2CC2)CC1)c1ccc2ccccc2c1`: 106%; `O=c1[nH]c2ccccc2n1C1CCN(CCNC(=S)Nc2ccccn2)CC1`: 148%.
Take `O=C(NCCN1CCC2(CC1)CCN(c1ccccc1)C2=O)c1ccc2ccccc2c1`: the remaining activity is 113%.
Consider `O=C(NCCN1CCC(n2c(=O)[nH]c3ccccc32)CC1)c1cc2ccccc2c2ccccc12`, for which the remaining activity was 7.23% (active).
Next, `COc1cccc(N2CCN(CCNC(=O)c3ccc(C)cc3)CC2)c1`: 84.8%; `O=C1c2ccccc2C(=O)N1CCCNc1cccc(F)c1`: 166%; `O=C(NCCN1CCN(c2ccncc2)CC1)c1ccc2ccccc2c1`: 139%.
As for `CS(=O)(=O)NCCN1CCC(n2c(=O)[nH]c3ccccc32)CC1`, the remaining activity was 88%.

For orientation: remaining activity means the signal under treatment as a percentage of the control signal.

(Values after PubChem BioAssay AID602144 (Vanderbilt Specialized Chemistry Center, 2011).)
